Measurements reported in PubChem BioAssay.
The source made the active and inactive calls. Unless noted, no rule for the calls is given here.

Assays:
[1] = anti-His antibody binders, primary screen, artefact control for SMM control protein annotation, biochemical, small-molecule microarray, 635 nm fluorescence (AID 1128); settings: anti-His Alexa647 antibody binding, higher = more signal;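 also: score merges feature fluorescence with signal-to-noise for each printed compound spot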
[2] = tested on: Human papillomavirus type 1a E7 protein (residues 1-88); assay: HPV1a E7 small-molecule binders, primary screen, biochemical, small-molecule microarray, residues 1-88, 635 nm (AID 1129); settings: small-molecule microarray binding, fluorescence 635 nm; higher = more signal
[3] = biological target: Focal adhesion kinase 1 (Homo sapiens) (UniProt Q05397); assay: small-molecule microarray binders of FAK, primary screen, biochemical, 635/667 nm fluorescence, BSA, DTT (AID 1130); settings: PTK2 binding, 635 nm fluorescence, higher = more signal;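 also: composite of spot emission at 667 nm and signal to noise over triplicate slides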
[4] = tested on: Fibrinogen (Alexa647-labelled); assay: fibrinogen binders on compound microarrays, profiling panel, artefact control for SMM control-protein annotation, biochemical, small-molecule microarray, 635/667 nm fluorescence (AID 1131); settings: fibrinogen-A647 binding fluorescence, higher = more signal;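 also: z-score merges 667 nm fluorescence with per-spot signal-to-noise over triplicate slides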
[5] = biological target: Follistatin (Homo sapiens) (UniProt P19883); assay: follistatin binders on small-molecule microarrays, primary screen, biochemical, small-molecule microarray, 635/667 nm fluorescence (AID 1132); settings: FST binding, 635 nm fluorescence, higher = more signal
[6] = biological target: Fibroblast growth factor 2 (Homo sapiens) (UniProt P09038); assay: FGF2 binders on small-molecule microarrays, primary screen, biochemical, small-molecule microarray, 635/667 nm fluorescence (AID 1133); settings: small-molecule microarray binding, FGF2, fluorescence 635/667; higher = more signal
[7] = mitochondrial membrane potential change in A549 cells, profiling panel, cell-based, JC-1 fluorescence, basal, 24 h, 100 nL (AID 1138); settings: higher = more signal;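 also: A549 lung adenocarcinoma cells under basal conditions with no added stimulus; test concentration not given here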
Lefty1 = Lefty1 binders on small-molecule microarrays, primary screen, biochemical, small-molecule microarray, 635/667 nm fluorescence (AID 1139); settings: small-molecule microarray binding, fluorescence 635/667; higher = more signal
[8] = tested on: wheat germ agglutinin (Triticum aestivum), Alexa647-labelled; assay: wheat germ agglutinin binders on compound microarrays, profiling panel, artefact control for SMM control-protein annotation, biochemical, small-molecule microarray, 635/667 nm fluorescence (AID 1140); settings: WGA-A647 binding, 635 nm fluorescence, higher = more signal;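 also: score merges 667 nm feature emission with signal to noise over triplicate slides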
[9] = biological target: Luciferin 4-monooxygenase (Photinus pyralis) (UniProt P08659); assay: firefly luciferase enzyme inhibitors, primary screen, biochemical, luminescence, purified enzyme, 2006 set (AID 1141); settings: SteadyGlo luminescence, 30 min, higher = more signal, called active from +8 up or from −8 down;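 also: cell-free assay with purified firefly luciferase at 100 ng per well in PBS; test concentration not given here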
[10] = tested on: Wnt5a (protein binding on small-molecule microarray); assay: Wnt5a binders on small-molecule microarray, primary screen, biophysical, 635/667 nm fluorescence (AID 1142); settings: 635 nm fluorescence, higher = more signal;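 also: fluorescence read at 667 nm with signal to noise per printed feature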
[11] = cell viability in Huh7 cells, primary screen, cytotoxicity control for HCV replication inhibitor project, CellTiter-Glo luminescence, basal, 48 h (AID 1143); settings: Huh7 HCV replicon, higher = more signal, called active from +8 up or from −8 down;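 also: Huh7 hepatoma cells carrying a hepatitis C replication reporter with no stimulus; test concentration not given here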
[12] = P. aeruginosa biofilm formation inhibitors, primary screen, PAO1 strain, BacTiter-Glo luminescence, LB-PBS (AID 1144); settings: 12 h, higher = more signal
[13] = CREB reporter modulators without forskolin, primary screen, cell-based, PC12, CRE-LacZ reporter, unstimulated (AID 1145); settings: no forskolin, luminescence, 4.5 h, higher = more signal, called active from +8 up or from −8 down
[14] = CREB reporter modulators under forskolin, primary screen, cell-based, PC12, CRE-LacZ reporter, forskolin-stimulated (AID 1146); settings: luminescence, 4.5 h, higher = more signal, called active from +8 up or from −8 down;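 also: PC12 cells with 6xCRE LacZ reporter stimulated by forskolin 10 µM; beta-galactosidase reporter signal reflecting CREB driven transcription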
[15] = biological target: Streptavidin (Streptomyces avidinii) (UniProt P22629); assay: streptavidin binders on small-molecule microarray, primary screen, artefact control for SMM compound annotation, biophysical, 635/667 nm fluorescence (AID 1147); settings: streptavidin binding, higher = more signal;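 also: signal reflects streptavidin binding to arrayed compounds as a control protein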
[16] = small-molecule binders of probe aInhba, primary screen, biochemical, small-molecule microarray, 635/667 nm fluorescence (AID 1148); settings: higher = more signal;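 also: score merges 667nm spot fluorescence with signal-to-noise for antibody binding to printed compounds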
Torsin-1A (Homo sapiens) [17] = biological target: Torsin-1A (Homo sapiens) (UniProt O14656); assay: torsin A binders from cell lysate, primary screen, small-molecule microarray, wild-type, 635/667 nm (AID 1149); settings: COS7 hTOR1A-WT lysate, 635 nm fluorescence, higher = more signal
Torsin-1A (Homo sapiens) [18] = biological target: Torsin-1A (Homo sapiens) (UniProt O14656); assay: small-molecule binders of mutant TOR1A in lysate, primary screen, cell lysate, small-molecule microarray, COS7 lysate, 635/667 nm fluorescence (AID 1150); settings: COS7 hTOR1A mutant lysate, 635 nm fluorescence, higher = more signal;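 also: score pools 667 nm emission and signal to noise measuring lysate protein binding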
[19] = tested on: Sonic hedgehog protein (Shh); assay: small-molecule binders of Shh protein, primary screen, biochemical, small-molecule microarray, 635/667 nm fluorescence (AID 1151); settings: small-molecule microarray binding, 635 nm fluorescence; higher = more signal;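 also: Shh protein binding to compounds spotted on small-molecule microarray slides; score combines spot fluorescence intensity with signal-to-noise across triplicate slides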

Sequence of Focal adhesion kinase 1 (Homo sapiens) (Q05397 whole entry, looked up): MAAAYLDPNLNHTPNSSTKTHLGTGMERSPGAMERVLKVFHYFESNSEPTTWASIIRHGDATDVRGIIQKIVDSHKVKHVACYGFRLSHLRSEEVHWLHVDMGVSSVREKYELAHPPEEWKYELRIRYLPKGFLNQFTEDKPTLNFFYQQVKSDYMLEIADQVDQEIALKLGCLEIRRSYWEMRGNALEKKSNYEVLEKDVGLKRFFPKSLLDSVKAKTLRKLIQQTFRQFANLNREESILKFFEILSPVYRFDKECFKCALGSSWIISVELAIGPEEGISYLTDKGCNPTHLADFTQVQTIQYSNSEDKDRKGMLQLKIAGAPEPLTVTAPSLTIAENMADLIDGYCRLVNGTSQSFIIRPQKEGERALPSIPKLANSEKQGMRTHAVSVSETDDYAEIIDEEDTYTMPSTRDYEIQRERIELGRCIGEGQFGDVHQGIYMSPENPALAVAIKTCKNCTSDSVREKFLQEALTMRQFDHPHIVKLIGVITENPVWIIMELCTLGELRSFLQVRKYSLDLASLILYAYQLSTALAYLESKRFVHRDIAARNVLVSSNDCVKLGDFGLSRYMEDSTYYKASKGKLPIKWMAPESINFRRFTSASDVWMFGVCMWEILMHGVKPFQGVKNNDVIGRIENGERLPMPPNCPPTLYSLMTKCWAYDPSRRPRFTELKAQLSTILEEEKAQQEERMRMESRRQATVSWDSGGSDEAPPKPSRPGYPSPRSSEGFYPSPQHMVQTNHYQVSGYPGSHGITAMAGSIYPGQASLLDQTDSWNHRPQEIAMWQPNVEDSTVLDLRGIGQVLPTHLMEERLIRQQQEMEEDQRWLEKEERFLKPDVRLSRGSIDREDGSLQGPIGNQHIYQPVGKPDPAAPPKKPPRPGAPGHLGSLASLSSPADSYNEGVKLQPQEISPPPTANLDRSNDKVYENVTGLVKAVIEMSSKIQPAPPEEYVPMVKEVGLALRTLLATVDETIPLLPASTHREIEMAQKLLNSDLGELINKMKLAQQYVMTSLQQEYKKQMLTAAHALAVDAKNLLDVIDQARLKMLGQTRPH
Sequence of Streptavidin (Streptomyces avidinii) (P22629 whole entry, looked up): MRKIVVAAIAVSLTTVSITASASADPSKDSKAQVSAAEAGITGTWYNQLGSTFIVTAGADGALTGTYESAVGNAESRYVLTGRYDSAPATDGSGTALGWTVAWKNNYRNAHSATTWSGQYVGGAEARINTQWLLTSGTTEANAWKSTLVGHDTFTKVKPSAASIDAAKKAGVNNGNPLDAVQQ
Sequence of Follistatin (Homo sapiens) (P19883 whole entry, looked up): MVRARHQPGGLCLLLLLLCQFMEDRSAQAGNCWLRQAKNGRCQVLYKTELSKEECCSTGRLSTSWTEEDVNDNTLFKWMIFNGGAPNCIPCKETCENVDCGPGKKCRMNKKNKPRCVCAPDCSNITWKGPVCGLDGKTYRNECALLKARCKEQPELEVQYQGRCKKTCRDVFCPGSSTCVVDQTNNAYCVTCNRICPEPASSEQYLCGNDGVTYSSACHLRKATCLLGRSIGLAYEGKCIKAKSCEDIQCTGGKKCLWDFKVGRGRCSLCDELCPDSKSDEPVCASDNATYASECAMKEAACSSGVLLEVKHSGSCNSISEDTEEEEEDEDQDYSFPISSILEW
Sequence of Fibroblast growth factor 2 (Homo sapiens) (P09038 whole entry, looked up): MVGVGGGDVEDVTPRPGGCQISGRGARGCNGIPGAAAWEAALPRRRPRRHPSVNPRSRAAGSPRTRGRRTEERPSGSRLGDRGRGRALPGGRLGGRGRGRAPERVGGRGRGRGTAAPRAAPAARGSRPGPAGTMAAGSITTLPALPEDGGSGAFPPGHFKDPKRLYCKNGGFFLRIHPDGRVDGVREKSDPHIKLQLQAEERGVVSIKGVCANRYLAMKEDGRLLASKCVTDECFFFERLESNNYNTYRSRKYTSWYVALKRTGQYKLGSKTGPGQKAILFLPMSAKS
Sequence of Luciferin 4-monooxygenase (Photinus pyralis) (P08659 whole entry, looked up): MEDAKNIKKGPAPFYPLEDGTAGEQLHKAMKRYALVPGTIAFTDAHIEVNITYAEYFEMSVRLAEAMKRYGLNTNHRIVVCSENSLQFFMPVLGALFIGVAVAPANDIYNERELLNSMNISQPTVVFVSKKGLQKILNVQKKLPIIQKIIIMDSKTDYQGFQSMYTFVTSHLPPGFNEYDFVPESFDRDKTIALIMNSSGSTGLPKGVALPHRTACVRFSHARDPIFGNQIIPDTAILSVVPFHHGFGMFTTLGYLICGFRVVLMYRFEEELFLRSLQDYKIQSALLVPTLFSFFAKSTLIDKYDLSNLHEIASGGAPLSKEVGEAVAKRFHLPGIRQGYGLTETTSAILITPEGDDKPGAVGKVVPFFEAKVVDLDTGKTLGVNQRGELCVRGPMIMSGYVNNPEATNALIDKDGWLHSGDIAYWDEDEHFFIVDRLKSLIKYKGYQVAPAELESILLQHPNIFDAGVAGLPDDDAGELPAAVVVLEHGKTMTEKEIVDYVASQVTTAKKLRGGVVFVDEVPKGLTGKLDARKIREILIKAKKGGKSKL
Sequence of Torsin-1A (Homo sapiens) (O14656 whole entry, looked up): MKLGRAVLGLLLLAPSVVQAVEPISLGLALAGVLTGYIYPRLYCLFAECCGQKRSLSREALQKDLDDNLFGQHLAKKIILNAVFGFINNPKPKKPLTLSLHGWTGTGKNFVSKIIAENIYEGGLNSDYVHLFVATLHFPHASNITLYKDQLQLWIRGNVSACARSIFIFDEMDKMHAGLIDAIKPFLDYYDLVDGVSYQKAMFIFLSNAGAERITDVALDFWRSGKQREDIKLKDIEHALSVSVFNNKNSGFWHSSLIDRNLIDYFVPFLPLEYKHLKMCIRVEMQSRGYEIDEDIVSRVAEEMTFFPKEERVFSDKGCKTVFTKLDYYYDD

| SMILES | composite z-score [1] | composite z-score [2] | composite z-score [3] | composite z-score [4] | composite z-score [5] | composite z-score [6] | z-score [7] | composite z-score (Lefty1) | composite z-score [8] | z-score [9] | composite z-score [10] | z-score [11] | z-score [12] | z-score [13] | z-score [14] | composite z-score [15] | composite z-score [16] | composite z-score (Torsin-1A (Homo sapiens) [17]) | composite z-score (Torsin-1A (Homo sapiens) [18]) | composite z-score [19] |
| --- | --- | --- | --- | --- | --- | --- | --- | --- | --- | --- | --- | --- | --- | --- | --- | --- | --- | --- | --- | --- |
| C=CC[C@@]1(C(=O)O)N=C(c2ccc(OCCCO)cc2)O[C@@H]1c1ccccc1CN=[N+]=[N-] | 0.706 | 0.86 | 0.518 | 0.68 | 0.939 | 0.381 | -0.472 | 0.588 | 1.24 | -0.926 (inactive) | 0.229 | -1.9 (inactive) | -1.6 (inactive) | -0.183 (inactive) | -1.13 (inactive) | 1.93 | -0.0736 | -0.0975 | 0.884 | 0.582 |
| CO[C@H]1O[C@H](CO)[C@@H](OC(=O)Nc2ccc3c(c2)OCO3)[C@@H]2OC(=O)[C@@H](Cc3ccccc3)C/C=C/C[C@H](Cc3ccccc3)C(=O)O[C@@H]12 | 2.53 | 1.18 | 0.458 | 0.659 | 0.974 | 0.684 | 2.76 | 0.433 | 0.214 | -1.01 (inactive) | 0.465 | -2.26 (inactive) | 0.293 (inactive) | 0.951 (inactive) | -0.601 (inactive) | 0.294 | 0.24 | -0.0548 | 0.266 | 1.32 |
| CC(C)CNC(=O)[C@@H]1c2ccccc2C(=O)N(Cc2ccccc2Cl)[C@H]1c1ccc(CO)cc1 | 1.48 | 0.844 | 0.401 | -1.73 | -0.158 | 0.223 | 0.572 | -0.785 | -0.215 | 0.686 (inactive) | -0.0721 | -0.121 (inactive) | -0.431 (inactive) | -0.179 (inactive) | -0.867 (inactive) | -0.222 | -0.204 | 0.0521 | 0.13 | 0.145 |
| CCOC(=O)C1=CCC(c2cc3ccccc3[nH]2)N(S(=O)(=O)c2ccccc2[N+](=O)[O-])C1 (stereo not given) | 0.584 | 1.2 | 0.501 | 0.0547 | 0.574 | -0.103 | 1.05 | 0.306 | 0.896 | -0.0781 (inactive) | 0.379 | -5.05 (inactive) | -0.295 (inactive) | -0.172 (inactive) | -0.0943 (inactive) | -0.141 | -0.101 | 0.0459 | 0.609 | -0.312 |
| C=CCC(OC(C)=O)[C@@H]1[C@@H](N(Cc2ccc(-c3cccc(C(F)(F)F)c3)o2)C(=O)Cc2ccc(F)cc2)c2cc(OCCCO)ccc2N1C(=O)c1ccc2ccccc2n1 (stereo not given in full) | -0.255 | -0.732 | -0.153 | -1.12 | 0.67 | -0.0898 | 0.898 | -0.286 | -0.375 | -0.1 (inactive) | -0.123 | -0.0676 (inactive) | -0.147 (inactive) | 0.134 (inactive) | 1.5 (inactive) | -0.127 | -0.176 | -0.187 | -0.326 | 0.244 |
| COC(=O)[C@]1(CO)N=C(c2ccc(OCCCO)cc2)O[C@@H]1c1ccccc1CN=[N+]=[N-] | 0.477 | 0.286 | 0.1 | -0.353 | 0.996 | 0.435 | -0.232 | 0.341 | -0.342 | -0.676 (inactive) | -0.0408 | -0.394 (inactive) | 1.34 (inactive) | 0.643 (inactive) | 0.224 (inactive) | -0.447 | -0.154 | -0.208 | 0.518 | 0.583 |
| CO[C@H]1O[C@H](CO)[C@@H](OC(=O)Nc2ccccc2)[C@@H]2OC(=O)[C@H](Cc3ccccc3)C/C=C/C[C@@H](Cc3ccccc3)C(=O)O[C@@H]12 | 2.3 | 1.13 | 0.473 | 0.718 | 1.29 | 1.74 | 2.27 | 1.33 | 0.588 | -0.617 (inactive) | 0.399 | -3.81 (inactive) | -0.805 (inactive) | 0.512 (inactive) | -1.36 (inactive) | 0.564 | -0.0762 | 0.527 | 0.348 | 1.62 |
| C=C(COC)/C(=C/C[C@@H](OC(C)=O)c1ccccc1OCCO)c1cc(C(=O)OC)ccc1OC | 2.21 | 0.461 | -0.102 | -0.325 | 0.569 | 0.36 | 1.75 | 0.624 | 0.344 | -1.47 (inactive) | 0.143 | -1 (inactive) | -0.765 (inactive) | 11.4 (active) | 0.323 (inactive) | -0.333 | -0.188 | 0.237 | 0.612 | 0.94 |
| CCCC=C(CCC)[C@@H](NC(=O)c1ccccc1)c1ccc(C(=O)OC)cc1 | 0.877 | 0.598 | -0.17 | 0.214 | 1.06 | 1.1 | -1.71 | 0.439 | -0.0525 | 1.5 (inactive) | 0.675 | -4.41 (inactive) | -0.947 (inactive) | -0.379 (inactive) | 0.0425 (inactive) | -0.0576 | 0.326 | 0.615 | 0.546 | 0.293 |
